Bioassay records as filed in PubChem BioAssay.
A selection: hits, their analogues and other compounds. The true share with any hit is near 21%.
DT40 TDP1 CPT: DT40-hTDP1 cell growth loss with CPT; Potency, µM (top dose mostly 46.2 µM), for the others: top-dose activity change, negative = growth inhibition, hits mostly inhibitors; 420,000 compounds, 12% hits; chicken DT40 Tdp1-/-;hTDP1 cells + 20 nM CPT, ATP luminescence, 48 h; note: potency is the fitted concentration of half-maximal effect; nearly all actives have a fitted effect of over 55% in size
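Chicken DT40 Tdp1-/- cells stably complemented with human TDP1 were seeded at 400 cells/well in medium containing 20 nM camptothecin, exposed to pin-transferred compounds, and grown at 37 °C for at least 48 hr. Viability was read as ATP luminescence.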
ELG1 repair inh: inhibitors of ELG1-dependent DNA repair in HEK293T cells; HEK293T ELG1-luciferase reporter, luminescence, 16 h; DNA damage induced by 5-fluorouridine; AID 504467; Potency, µM (series often up to 46.1 µM), for the others: at the highest dose activity change, negative = inhibition, usual class: inhibitors; 330,000 compounds, 2.3% hits; note: potency is the fitted concentration of half-maximal effect; nearly all actives have a fitted effect of over 55% in size
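HEK293T cells expressing luciferase-tagged ELG1 (2,000/well) received 5-Fluorouridine plus compound or DMSO for 16 hr at 37 °C. Luciferase was read by ONE-Glo luminescence after 30 min at room temperature.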
TDP1 cell noCPT: qHTS for Inhibitors of human tyrosyl-DNA phosphodiesterase 1 (TDP1): qHTS in cells in absence of CPT; DT40 Tdp1-/- hTDP1 cells, no CPT, ATP luminescence, 48 h; Potency, µM (highest dose often 46.2 µM), inactives show at the top dose activity change, negative = growth inhibition, most hits filed as inhibitors; 420,000 compounds, 15% hits; AID 686978, 2013; note: potency is the fitted concentration of half-maximal effect; nearly all actives have a fitted effect of over 55% in size
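DT40 Tdp1-/-;hTDP1 cells, no CPT (DMSO vehicle only), 400 cells/well; compounds pin-transferred; ≥48 hr, 37 °C; CellTiter-Glo 30 min RT dark, luminescence read.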
IL1B secr inh: inhibitors of inflammasome signaling (IL-1 beta secretion); THP-1 LPS/ATP IL-1B secretion, AlphaLISA, 16 h; active compounds read low; activity change, % at 57.5 µM; 360,000 compounds, 4.7% hits; in the data active = activity change below about -50%; inconclusive = mostly about -30% to -49%
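THP-1 cells pretreated 1 hr with compounds (up to 57.5 uM final), then stimulated with LPS (250 ng/mL final) plus ATP (1.25 mM final); secreted IL-1B measured by AlphaLISA after 16 hr, decreased signal indicating inhibition.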
RORgamma inh: blocks mouse ROR gamma transcriptional activity; Potency, µM (titrated, usually from 53.6 µM), for the others: top-dose activity change, negative = inhibition, most hits filed as inhibitors; Drosophila S2 Gal4-RORgamma UAS-luciferase reporter, 20 h; 310,000 compounds, 5.4% hits; note: potency is the fitted concentration of half-maximal effect; nearly all actives have a fitted effect of over 60% in size
Target sequence (P51450 whole entry, looked up, the tested form may be a part): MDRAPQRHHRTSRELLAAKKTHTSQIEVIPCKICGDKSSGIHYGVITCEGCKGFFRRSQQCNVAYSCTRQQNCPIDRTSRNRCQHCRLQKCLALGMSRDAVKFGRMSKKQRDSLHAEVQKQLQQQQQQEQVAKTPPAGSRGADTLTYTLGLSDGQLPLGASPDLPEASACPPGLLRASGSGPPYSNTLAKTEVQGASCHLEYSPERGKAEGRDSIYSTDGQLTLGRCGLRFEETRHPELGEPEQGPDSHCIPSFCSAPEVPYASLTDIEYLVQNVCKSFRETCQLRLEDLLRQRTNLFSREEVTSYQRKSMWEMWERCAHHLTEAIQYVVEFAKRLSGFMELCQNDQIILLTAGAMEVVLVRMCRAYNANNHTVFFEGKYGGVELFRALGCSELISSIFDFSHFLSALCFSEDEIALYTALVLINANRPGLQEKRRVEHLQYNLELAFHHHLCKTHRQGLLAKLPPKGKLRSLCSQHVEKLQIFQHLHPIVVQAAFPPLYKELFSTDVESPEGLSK
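Schneider cells (Drosophila), stable Gal4 DBD–ROR gamma + UAS-luc; 1 hr cmpd preincubation; Cu2+ induction 700 uM final; 20 hr ambient; luminescence.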
VP16 counter: counter-screen for ROR gamma inhibitors: Gal4-VP16 reporter; Drosophila S2 Gal4-VP16 UAS-luciferase, luminescence, 20 h; Potency, µM (highest dose often 53.6 µM), for the others: top-dose activity, negative = inhibition, usual class: inhibitors; 310,000 compounds, 3.5% hits;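 note: Gal4-VP16 expression switched on by copper sulfate through the metallothionein promoter; potency is the fitted concentration of half-maximal effect; nearly all actives have a fitted effect of over 50% in size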
* marks the source's active call; other numbers are inactive results; ? = inconclusive; nt = no result given; [ ] = another dose, or the depositor's remark. Unless noted, calls come from the whole dose curve; as a rule, active = well fitted curve in the direction sought with a large enough effect; inconclusive = small, poorly fitted or top-dose-only effect, or another doubt; inactive = no such curve, though single readings can be large; an effect the other way counts as inactive or inconclusive. % is set by controls: 0 for no effect and ±100 for the full control effect.

SMILES | DT40 TDP1 CPT | ELG1 repair inh | TDP1 cell noCPT | IL1B secr inh | RORgamma inh | VP16 counter
C=CCn1c(SCCOc2ccccc2)nnc1C(C)NC(=O)c1ccccc1 (stereo unspecified) | ? | -5% | -7% | -4 | ? | -1%
CC(C)CSC1=NSC2=NC(=O)/C(=C\c3cccs3)C(=N)N12 | ? | ? | 21µM* | -73* | ? | -15%
O=C(N/N=C/c1ccc(-c2ccc([N+](=O)[O-])cc2)o1)c1cccnc1 | 1% | 8% | -22% | -11 | 11µM* | 0%
O=c1cnc2cnc(Oc3cccc(Cl)c3)nc2n1C1CC1 | -8% | nt | -26% | nt | 4% | -9%
CCN(C(=O)CN1C(=O)NC(c2ccccc2)(c2ccc(C)c(C)c2)C1=O)C1CCCCC1 (stereo unspecified) | 16µM* | -28% | ? | 0 | nt | nt
COc1ccc(C2C3C=CCC(C)C3C(=O)N2Cc2ccccc2)cc1Cl (stereo unspecified) | nt | nt | nt | nt | 6% | 1%
Cc1cc(=O)n2nc(N3CCC(C(=O)Nc4ccc(C)c(Cl)c4)CC3)sc2n1 | ? | nt | -21% | nt | nt | nt
CC[N+]1(CC)CC2=Cc3c(ccc4ccccc34)C(C)C2C1 (stereo unspecified) | 5.8µM* | ? | 13µM* | -16 | -12% | 0%
COc1ccc(NC(=O)Cn2c(=O)n(Cc3nc(C)no3)c(=O)c3cc4c(cc32)OCO4)cc1OC | -10% | nt | -1% | nt | nt | nt
CC(=O)N1CCN(C(=O)c2ccc(-n3c(C)ccc3C)cc2)CC1 | ? | 3% | -66% | -66* | -20% | -3%
Cc1cc(OCCn2c(C3CC(=O)N(Cc4ccc(F)cc4)C3)nc3ccccc32)ccc1Cl (stereo unspecified) | ? | nt | 26µM* | nt | nt | nt
Cc1cc(F)ccc1S(=O)(=O)Nc1ccc2c(c1)CCCN2C(=O)c1cccs1 | 21µM* | nt | 23µM* | nt | nt | nt
COc1ccc(N(CC(=O)N2CCc3ccccc3C2)S(=O)(=O)c2ccc(C)cc2)cc1Cl | ? | nt | 16µM* | nt | nt | nt
CC(C)Oc1ccc(C(=O)/C(=C\c2cccs2)c2nc3ccccc3o2)cc1 | ? | ? | ? | -67* | -37% | -15%
CSCc1cc(N(C)C)nc(SCc2ccc(Cl)c(Cl)c2)n1 | ? | -8% | ? | -13 | 11µM* | ?
CC(Oc1ccccc1)C(=O)OCc1cc(=O)n2nc(C(C)C)sc2n1 (stereo unspecified) | -22% | nt | 0% | nt | nt | nt
COc1cccc(C(=O)O/N=C(\N)c2ccc(C)cc2)c1 | -20% | ? | -8% | 5 | -41% | -21%
CCOCCn1c(=O)c2c(nc3n2CCN3c2ccc(C)c(C)c2)n(C)c1=O | 4% | nt | -5% | nt | nt | nt
COc1ccc(NC(=O)CSc2nnc(Cc3ccccc3)c(=O)n2N)cc1OC | 1% | 1% | -5% | -23 | nt | nt
CCn1ncc(NC(=S)Nc2ccc3c(c2)OCO3)c1C(N)=O | -1% | 16% | -11% | 2 | 0% | -12%
CCn1c(-c2csc3ccccc23)n[nH]c1=S | ? | 15% | ? | -10 | 6.3µM* | 6.3µM*
CCCOc1ccccc1NC(=O)/C=C/c1ccc(OC)c(S(=O)(=O)N2CCOCC2)c1 | ? | nt | 16µM* | -23 | nt | nt
CN(Cc1ccc(Cl)cc1)C(=O)c1[nH]c(C(F)(F)F)nc1-c1ccccc1 | -7% | nt | -21% | 25 | nt | nt
C=C(C1=CCN(S(=O)(=O)C(C)(C)C)[C@H]1CCO)c1ccccc1 | ? | nt | 16µM* | 21 | nt | nt
Cn1c(NCc2cccc(Br)c2)nc2ccccc21 | ? | ? | ? | ? | -7% | 0%
SMILES | DT40 TDP1 CPT | ELG1 repair inh | TDP1 cell noCPT | IL1B secr inh | RORgamma inh | VP16 counter
CCOc1ccc(/C=N/n2cc(-c3ccccc3)[nH]c2=S)cc1 | 2.6µM* | 10% | 5.2µM* | -15 | 1.3µM* | ?
COc1ccc(S(=O)(=O)NCc2cccnc2)cc1NC(=O)c1ccccc1 | -6% | -2% | -18% | 12 | 4% | -2%
CCCn1c2ccccc2c2cnn(CC(=O)NCCc3ccccc3)c(=O)c21 | 23µM* | nt | ? | nt | nt | nt
CCOC(=O)N1CCN(C2=C(NS(=O)(=O)c3ccc(C)cc3)C(=O)c3ccccc3C2=O)CC1 | 8.2µM* | ? | ? | 11 | -7% | -2%
C/C(CC(=O)Nc1ccc(N(C)C)cc1)=N\NC(=O)c1cnccn1 | -5% | 15% | ? | 0 | 10% | ?
COCCCNCCCCSc1ccc(Cl)cc1 | -20% | -20% | ? | -16 | -1% | -10%
COc1ccc(N(C)C(=O)c2cc3c(s2)-c2ccc(Cl)cc2S(=O)(=O)C3)c(OC)c1 | 18µM* | 21µM* | ? | -9 | 1% | 0%
COc1ccc(CCNC(=O)COc2ccc3c(C)cc(=O)oc3c2)cc1OC | ? | -2% | 13µM* | -14 | 3% | 4%
CCOC(=O)c1ccc(NC(=O)CCS(=O)(=O)c2ccc(Br)s2)cc1 | ? | -25% | 18µM* | 19 | 45% | -29%
CSCC[C@H](NC(=O)[C@H](CCC(N)=O)NC(=O)[C@H](CCCCN)NC(=O)[C@H](CCCNC(=N)N)NC(=O)[C@H](Cc1ccc(O)cc1)NC(=O)[C@H](CCCNC(=N)N)NC(=O)[C@H](CO)NC(=O)[C@H](Cc1ccc(O)cc1)NC(=O)[C@H](CO)NC(=O)[C@H](CC(=O)O)NC(=O)[C@@H](NC(=O)[C@@H](N)Cc1ccccc1)[C@@H](C)O)C(=O)N[C@@H](C)C(=O)N[C@H](C(=O)N[C@@H](CCCCN)C(=O)N[C@@H](CCCCN)C(=O)N[C@@H](Cc1ccc(O)cc1)C(=O)N[C@@H](CC(C)C)C(=O)N[C@@H](C)C(=O)N[C@@H](C)C(=O)N[C@H](C(=O)N[C@@H](CC(C)C)C(=O)NCC(=O)N[C@@H](CCCCN)C(=O)N[C@@H](CCCNC(=N)N)C(=O)N[C@@H](Cc1ccc(O)cc1)C(=O)N[C@@H](CCCCN)C(=O)N[C@@H](CCC(N)=O)C(=O)N[C@@H](CCCNC(=N)N)C(=O)N[C@H](C(=O)N[C@@H](CCCCN)C(=O)N[C@@H](CC(N)=O)C(=O)N[C@@H](CCCCN)C(N)=O)C(C)C)C(C)C)C(C)C | nt | nt | nt | nt | 9% | 4%
c1ccc(-c2cn(-c3ccccc3)c3[n+]2CCCS3)cc1 | 3.3µM* | 21µM* | 3.7µM* | -1 | 18% | -12%
Cc1ccc(Cn2cc(CCC(=O)NC3CCC(C)CC3)c3ccccc32)cc1 (stereo unspecified) | ? | nt | 13µM* | nt | nt | nt
O=C(NCc1ccccc1Cl)c1cccc(C(F)(F)F)c1 | 3% | 12% | -14% | -80* | ? | 12%
COc1ccc(CNC(=O)CCc2cn(Cc3cc(C)ccc3C)c3ccccc23)cc1OC | 4.6µM* | nt | 5.8µM* | nt | nt | nt
O=S(=O)(c1ccccc1)N1CCC2(CCN(c3ncccn3)CC2)CC1 | ? | nt | ? | nt | 7% | 3%
CN1C(=O)C2(c3ccccc31)C1CCCC=C1C(C#N)=C(N)C2(C#N)C#N (stereo unspecified) | -29% | 1% | ? | -1 | 2% | -18%
